Bioassay records deposited in PubChem BioAssay by ICCB-Longwood Screening Facility, Harvard Medical School.
In the library only some 1.5% were active in any assay of this set; here they are far more common.
AID504770 = growth inhibitors of E. coli YBA685 in a screen for V. cholerae RctB (chromosome II replication) inhibitors; AID 504770; z-score (no concentration beside the values); E. coli YBA685 rctB-dependent plasmid, OD600 growth, 3 h; active compounds read low; 130,000 tested, 0.27% active; in the data active = z-score below about -2, passing the limit was not always enough
MbtI inh = blocks the Mycobacterium tuberculosis siderophore enzyme MbtI; P9WFX0; purified MbtI enzyme, fluorescence intensity read-out; inhibition, % (test concentration not listed); 100,000 tested, 0.89% active; AID 493033; in the data active = inhibition mostly above about 56%, no sharp cut-off; inactive = mostly below about 77%
Target sequence (P9WFX0 whole entry, looked up): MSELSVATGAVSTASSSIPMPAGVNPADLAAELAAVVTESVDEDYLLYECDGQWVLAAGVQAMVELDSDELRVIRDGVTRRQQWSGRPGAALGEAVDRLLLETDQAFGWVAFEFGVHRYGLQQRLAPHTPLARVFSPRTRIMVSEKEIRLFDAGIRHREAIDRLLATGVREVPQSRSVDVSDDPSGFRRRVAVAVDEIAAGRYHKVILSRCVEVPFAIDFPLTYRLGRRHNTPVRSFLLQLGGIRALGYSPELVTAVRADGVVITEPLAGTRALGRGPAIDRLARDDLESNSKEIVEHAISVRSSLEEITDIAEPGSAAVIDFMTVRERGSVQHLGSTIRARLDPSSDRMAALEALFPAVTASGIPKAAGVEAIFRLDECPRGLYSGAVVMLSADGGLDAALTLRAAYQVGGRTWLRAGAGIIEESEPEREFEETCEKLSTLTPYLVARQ
Mtb MenB inh = blocks the Mycobacterium tuberculosis MenB enzyme; P9WNP5; MenB enzyme assay, absorbance read-out; inhibition, % (concentration not given with the values); 100,000 tested, 0.43% active; AID 540299; in the data active = inhibition above about 21%, passing the limit was not always enough
Polio RdRp inh = inhibitors of poliovirus RNA polymerase binding and polymerization. P03300. poliovirus polymerase elongation, fluorescence polarization; active compounds read low. % elongation, % (compound at 16.7 µg/mL). 150,000 tested, 0.66% active; in the data active = % elongation below about 90%
Large screens that a line does not name were inactive; ! = not confirmed by another sample.

CCOc1cc(CNc2ccc(O)cc2)ccc1OCc1ccc(Cl)cc1	Polio RdRp inh 80 (no result: AID504770, MbtI inh, Mtb MenB inh)
CCN(CC)C(=O)CN1C(=O)COCC1=O	Mtb MenB inh 26
CCC(=O)Nc1ccc(NC(=O)c2ccc(F)cc2)nc1	none
NNC(=O)c1cc2ccccc2[nH]1	none
O=C(NC1(O)C(=O)c2ccccc2C1=O)c1ccccn1	Polio RdRp inh 54
Cc1ccc(Nc2nnns2)cc1C	MbtI inh 60
CC(C)c1ccc(C2=CC(=O)C=CC2=O)cc1	none
NC(=O)/C=C/C(=O)Nc1ccccc1Cl	MbtI inh 100
Oc1ccc(CN2CCN(c3ccccc3)CC2)c2cccnc12	none
CC(C)n1c(=S)[nH]c2c1c(=O)[nH]c(=O)n2C	MbtI inh 102!
c1ccc(-c2nnc(SCCN3CCOCC3)o2)cc1	Mtb MenB inh 26.2
Cc1ccc(/C=C2/C(=O)/C(=C/c3ccc(C)o3)C3CCC2N3C)o1	none
O=C(CSc1nnc(-c2ccc(Cl)cc2Cl)n1Cc1ccco1)c1ccc[nH]1	Mtb MenB inh 44
COc1cccc(NC(=O)CCSc2nc(-c3ccco3)cc(C(F)(F)F)n2)c1	Polio RdRp inh 90 (no result: AID504770, MbtI inh, Mtb MenB inh)
CC(=O)N1CC(C(=O)Nc2cccc3ncccc23)Oc2ccccc21 (configuration not stated)	none
CC12CCC(=O)N1C(C(=O)OCC(=O)c1ccc(Cl)s1)CS2 (configuration not stated)	none
O=C(O)C1CSC2(CCN(Cc3ccccc3)CC2)N1 (configuration not stated)	Mtb MenB inh 37.7
O=c1c2c(-c3ccccc3)csc2nc2n1CCC2	none (no result: MbtI inh)
COc1ccc(OCC(=O)NCc2ccc(-c3nc4ncccc4o3)cc2)cc1	none
CCOC(=O)c1c(C)oc2nc(COC(=O)c3cc(-c4ccc(Cl)cc4)nc4ccccc34)nc(N)c12	AID504770 -4.65
CCc1cccc(NC(=O)CN(C2=NC3CS(=O)(=O)CC3S2)c2cccc(C)c2)c1 (configuration not stated)	AID504770 -2.5
O=C(CCCc1ccccc1)Nc1ccccc1C(=O)O	none
CCSc1nc2ccccc2[nH]1	none (no result: MbtI inh, Mtb MenB inh, Polio RdRp inh)
Cc1ccc2occ(CC(=O)Nc3ccc(OC(F)F)cc3)c2c1	none
c1csc(-c2nnc3n2-c2ccccc2SC3)c1	none
N#CC1=C(N)SC(N)=C(C#N)C1c1ccc(O)cc1	MbtI inh 83.3
CCOCCCN=C1SCC(CC)N1C(=O)c1ccc(C#N)cc1 (configuration not stated)	Polio RdRp inh 89.0
c1ccc(CN2CCN(Cc3ccccc3)CC2)cc1	none (no result: MbtI inh, Mtb MenB inh, Polio RdRp inh)
COc1ccc(-c2csc(-n3nc(C)cc3C)n2)cc1	none (no result: MbtI inh, Mtb MenB inh, Polio RdRp inh)
CCOC(=O)Oc1cc2oc(=O)sc2cc1Cl	none
COc1ccc2c(c1)C1(NNc3ccccc3O1)C(=O)N2 (configuration not stated)	AID504770 -11
COc1ccc(C(=S)N2CCC(C)CC2)cc1	MbtI inh 72
S=C(NCCc1ccccc1)c1ccccc1	none
Cn1c(=O)[nH]c(=O)c2c1nc1n2CCCN1c1ccccc1	Mtb MenB inh 36
NS(=O)(=O)c1ccc2nc(NC(=O)Cn3[nH]c(=O)c4ccccc4c3=O)sc2c1	none
Cc1ccccc1C(=O)NN1C(=O)c2ccccc2C1=O	Mtb MenB inh 33
C=CCn1c(SC)nc2c1c(=O)[nH]c(=O)n2C	MbtI inh 96
CCn1c(C2CC2)n[nH]c1=S	MbtI inh 87 (no result: Polio RdRp inh)
COc1ccccc1NS(=O)(=O)c1cccc(C(=O)Nn2cnnc2)c1	Polio RdRp inh 72.0
CC1(C)CC(=O)C(C2(O)C(=O)c3ccccc3C2=O)C(=O)C1	none (no result: Mtb MenB inh, Polio RdRp inh)
CN(C)c1ccc(C(=C2C=CC(=[N+](C)C)C=C2)c2ccc(N(C)C)cc2)cc1	none
COC(=O)c1c(C)[nH]c(C(=O)CN(C)CC(=O)Nc2c(C)cc(C)cc2C)c1C	none
COc1ccc(C=C2C(=O)N(C)C(=S)N(C)C2=O)c(C)c1	none
CSc1nc(N)nc(-c2csc(C)n2)n1	none (no result: MbtI inh, Mtb MenB inh, Polio RdRp inh)
O=c1c2c(F)c(F)c(F)c(F)c2on2c3c(cc12)CCCC3	Polio RdRp inh 87
